# Test results published in the supplement of paper PMC8728848.
# About 410 targets per protein were measured; listed, in parts, are those with the strongest signals and a random draw of the rest.
# B1: CAA (Caragana arborescens) (protein)
# chain: VAVEFDTFDNPDWDPRTKHIGIDVNSIRSNKTTQWGFWNRQVADVDISYEASSKTLNVSLYYPGESYIVTDVVDLKDILPEWVRIGF
# Experiments:
# Experiment in all cases: glycan array binding signal (z-score within array); higher = stronger binding
# Conditions in all cases: glycan notation: IUPAC condensed, linker removed
# [1] = molecular target: Fuc(a1-2)Gal(b1-3)GlcNAc(b1-2)Man(a1-3)[Fuc(a1-2)Gal(b1-3)GlcNAc(b1-2)Man(a1-6)]Man(b1-4)GlcNAc(b1-4)GlcNAc
# Procedure, shortened: (§1)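 Arrays were curated from the Consortium for Functional Glycomics database, 3228 in total, and kept only where the protein sequence was available. Binding is expressed as a within-array Z-score. This score was averaged across arrays of the same protein sequence at different concentrations or buffers and across linkers, and negative values can be read as non-binding.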
# [2] = molecular target: Fuc(a1-2)Gal(b1-3)GlcNAc(b1-3)GalNAc
# Procedure, shortened: as §1
# [3] = molecular target: Fuc(a1-2)Gal(b1-3)GlcNAc(b1-3)[Fuc(a1-2)Gal(b1-3)GlcNAc(b1-6)]GalNAc
# Procedure, shortened: as §1
# [4] = molecular target: Fuc(a1-2)Gal(b1-3)GlcNAc(b1-3)[Gal(b1-4)GlcNAc(b1-6)]Gal(b1-4)Glc
# Procedure, shortened: as §1
# [5] = molecular target: Fuc(a1-2)Gal(b1-3)[Fuc(a1-4)]GlcNAc(b1-2)Man(a1-3)[Fuc(a1-2)Gal(b1-3)[Fuc(a1-4)]GlcNAc(b1-2)Man(a1-6)]Man(b1-4)GlcNAc(b1-4)[Fuc(a1-6)]GlcNAc(b1-4)[Fuc(a1-6)]GlcNAc
# Procedure, shortened: as §1
# [6] = molecular target: Fuc(a1-2)Gal(b1-4)GlcNAc
# Procedure, shortened: as §1
# [7] = molecular target: Fuc(a1-2)Gal(b1-4)GlcNAc(b1-2)Man(a1-3)[Fuc(a1-2)Gal(b1-4)GlcNAc(b1-2)Man(a1-6)]Man(b1-4)GlcNAc(b1-4)GlcNAc
# Procedure, shortened: as §1
# [8] = molecular target: Fuc(a1-2)Gal(b1-4)[Fuc(a1-3)]GlcNAc(b1-3)GalNAc
# Procedure, shortened: as §1
# [9] = molecular target: Fuc(a1-2)[Gal(a1-3)]Gal(b1-3)GlcNAc
# Procedure, shortened: as §1
# [10] = molecular target: Fuc(a1-2)[Gal(a1-3)]Gal(b1-3)GlcNAc(b1-2)Man(a1-3)[Fuc(a1-2)[Gal(a1-3)]Gal(b1-3)GlcNAc(b1-2)Man(a1-6)]Man(b1-4)GlcNAc(b1-4)GlcNAc
# Procedure, shortened: as §1
# [11] = molecular target: Fuc(a1-2)[Gal(a1-3)]Gal(b1-4)GlcNAc(b1-6)GalNAc
# Procedure, shortened: as §1
# [12] = molecular target: Fuc(a1-2)[GalNAc(a1-3)]Gal(b1-4)GlcNAc(b1-3)Gal(b1-4)GlcNAc(b1-3)Gal(b1-4)GlcNAc
# Procedure, shortened: as §1
# [13] = molecular target: Gal(b1-3)GalNAc(b1-3)Gal(a1-4)Gal(b1-4)Glc
# Procedure, shortened: as §1
# [14] = molecular target: Gal(b1-3)GlcNAc(b1-2)Man(a1-3)[Gal(b1-3)GlcNAc(b1-2)Man(a1-6)]Man(b1-4)GlcNAc(b1-4)GlcNAc
# Procedure, shortened: as §1
# [15] = molecular target: Gal(b1-3)GlcNAc(b1-2)Man(a1-3)[Gal(b1-3)GlcNAc(b1-2)Man(a1-6)]Man(b1-4)GlcNAc(b1-4)[Fuc(a1-6)]GlcNAc
# Procedure, shortened: as §1
# [16] = molecular target: Gal(b1-3)GlcNAc(b1-2)[Gal(b1-3)GlcNAc(b1-6)]Man(a1-6)[Gal(b1-3)GlcNAc(b1-2)Man(a1-3)]Man(b1-4)GlcNAc(b1-4)GlcNAc
# Procedure, shortened: as §1
# [17] = molecular target: Gal(b1-3)[Fuc(a1-4)]GlcNAc
# Procedure, shortened: as §1
# [18] = molecular target: Gal(b1-4)Gal
# Procedure, shortened: as §1
# [19] = molecular target: Gal(b1-4)GlcNAc(a1-6)Gal(b1-4)GlcNAc
# Procedure, shortened: as §1
# [20] = molecular target: Gal(b1-4)GlcNAc(b1-2)Man(a1-3)[Gal(b1-4)GlcNAc(b1-2)Man(a1-6)]Man(b1-4)GlcNAc(b1-4)GlcNAc
# Procedure, shortened: as §1
# [21] = molecular target: Gal(b1-4)GlcNAc(b1-2)Man(a1-3)[GlcNAc(b1-4)][Gal(b1-4)GlcNAc(b1-2)Man(a1-6)]Man(b1-4)GlcNAc(b1-4)GlcNAc
# Procedure, shortened: as §1
# [22] = molecular target: Gal(b1-4)GlcNAc(b1-2)Man(a1-6)[GlcNAc(b1-2)Man(a1-3)]Man(b1-4)GlcNAc(b1-4)GlcNAc
# Procedure, shortened: as §1
# [23] = molecular target: Gal(b1-4)GlcNAc(b1-2)[Gal(b1-4)GlcNAc(b1-4)]Man(a1-3)[GlcNAc(b1-4)][Gal(b1-4)GlcNAc(b1-2)Man(a1-6)]Man(b1-4)GlcNAc(b1-4)GlcNAc
# Procedure, shortened: as §1
# [24] = molecular target: GalNAc6S(b1-4)GlcNAc
# Procedure, shortened: as §1
# [25] = molecular target: GlcA(b1-6)Gal
# Procedure, shortened: as §1
# [26] = molecular target: GlcNAc(a1-4)Gal(b1-4)GalNAc
# Procedure, shortened: as §1
# [27] = molecular target: GlcNAc(b1-2)Man(a1-3)[GlcNAc(b1-2)Man(a1-6)]Man(b1-4)GlcNAc(b1-4)GlcNAc
# Procedure, shortened: as §1
# [28] = molecular target: GlcNAc(b1-2)[GlcNAc(b1-4)]Man(a1-3)[GlcNAc(b1-2)Man(a1-6)]Man(b1-4)GlcNAc(b1-4)GlcNAc
# Procedure, shortened: as §1
# [29] = molecular target: GlcNAc(b1-3)Fuc
# Procedure, shortened: as §1
# [30] = molecular target: Man(a1-2)Man(a1-3)[Man(a1-2)Man(a1-6)]Man(a1-6)[Man(a1-2)Man(a1-2)Man(a1-3)]Man
# Procedure, shortened: as §1
# [31] = molecular target: Neu5Ac(a2-3)Gal(b1-3)[Fuc(a1-4)]GlcNAc(b1-3)Gal(b1-3)[Fuc(a1-4)]GlcNAc
# Procedure, shortened: as §1
# [32] = molecular target: Neu5Ac(a2-3)Gal(b1-4)GlcNAc(b1-3)Gal(b1-4)[Fuc(a1-3)]GlcNAc
# Procedure, shortened: as §1
# [33] = molecular target: Neu5Ac(a2-3)GalNAc
# Procedure, shortened: as §1
# [34] = molecular target: Neu5Ac(a2-6)Gal(b1-4)GlcNAc(b1-2)Man(a1-3)[GlcNAc(b1-4)][Neu5Ac(a2-6)Gal(b1-4)GlcNAc(b1-2)Man(a1-6)]Man(b1-4)GlcNAc(b1-4)GlcNAc
# Procedure, shortened: as §1
# [35] = molecular target: Neu5Ac(a2-6)Gal(b1-4)GlcNAc(b1-2)Man(a1-6)[Gal(b1-4)GlcNAc(b1-2)Man(a1-3)]Man(b1-4)GlcNAc(b1-4)GlcNAc
# Procedure, shortened: as §1
# [36] = molecular target: Neu5Ac(a2-6)Gal(b1-4)GlcNAc(b1-2)Man(a1-6)[GlcNAc(b1-2)Man(a1-3)]Man(b1-4)GlcNAc(b1-4)GlcNAc
# Procedure, shortened: as §1
# [37] = molecular target: Neu5Ac(a2-6)Gal(b1-4)GlcNAc(b1-2)Man(a1-6)[Man(a1-3)]Man(b1-4)GlcNAc(b1-4)GlcNAc
# Procedure, shortened: as §1
# [38] = molecular target: Neu5Ac(a2-6)Gal(b1-4)GlcNAc(b1-6)GalNAc
# Procedure, shortened: as §1
# [39] = molecular target: Neu5Ac(a2-8)Neu5Ac(a2-8)Neu5Ac
# Procedure, shortened: as §1
# [40] = molecular target: Neu5Ac9Ac(a2-6)Gal(b1-4)GlcNAc
# Procedure, shortened: as §1
binder,measurement,setting,value
B1,glycan array binding signal (z-score),[1],4.07
same,glycan array binding signal (z-score),[2],-0.244
same,glycan array binding signal (z-score),[3],-0.242
same,glycan array binding signal (z-score),[4],-0.249
same,glycan array binding signal (z-score),[5],1.03
same,glycan array binding signal (z-score),[6],-0.242
same,glycan array binding signal (z-score),[7],2.51
same,glycan array binding signal (z-score),[8],-0.238
same,glycan array binding signal (z-score),[9],-0.238
same,glycan array binding signal (z-score),[10],3.82
same,glycan array binding signal (z-score),[11],-0.248
same,glycan array binding signal (z-score),[12],-0.233
same,glycan array binding signal (z-score),[13],-0.24
same,glycan array binding signal (z-score),[14],6.61
same,glycan array binding signal (z-score),[15],5.29
same,glycan array binding signal (z-score),[16],5.63
same,glycan array binding signal (z-score),[17],-0.24
same,glycan array binding signal (z-score),[18],-0.24
same,glycan array binding signal (z-score),[19],-0.241
same,glycan array binding signal (z-score),[20],4.25
same,glycan array binding signal (z-score),[21],-0.106
same,glycan array binding signal (z-score),[22],5.87
same,glycan array binding signal (z-score),[23],-0.239
same,glycan array binding signal (z-score),[24],-0.252
same,glycan array binding signal (z-score),[25],-0.239
same,glycan array binding signal (z-score),[26],-0.239
same,glycan array binding signal (z-score),[27],5.92
same,glycan array binding signal (z-score),[28],7.33
same,glycan array binding signal (z-score),[29],-0.246
same,glycan array binding signal (z-score),[30],-0.246
same,glycan array binding signal (z-score),[31],-0.24
same,glycan array binding signal (z-score),[32],-0.242
same,glycan array binding signal (z-score),[33],-0.243
same,glycan array binding signal (z-score),[34],-0.251
same,glycan array binding signal (z-score),[35],3.9
same,glycan array binding signal (z-score),[36],5.95
same,glycan array binding signal (z-score),[37],0.262
same,glycan array binding signal (z-score),[38],-0.236
same,glycan array binding signal (z-score),[39],-0.249
same,glycan array binding signal (z-score),[40],-0.245
